The record followed here is PubChem BioAssay (EPA / NIEHS).

The source made the active and inactive calls. How the source made its calls: active means hit-call score of the fitted dose curve at least 0.9, where 1 is the maximum; inactive means score below 0.9.

The nature of the assay: CCTE_Harrill_HTTr_Apoptosis_MCF7: CCTE's 6-hour Apoptosis Assessment for the High-Throughput Transcriptomics (HTTr) Platform, in MCF-7 cells cultured in DMEM + 10% fetal bovine serum, Harrill Lab (AID 2284011). An outline of the steps: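 Apoptosis in MCF-7 cells grown in DMEM with 10% fetal bovine serum was scored after a six hour exposure by high content imaging of caspase-3/7 activation (CellEvent Caspase 3/7 Green), with DMSO serving as negative control and baseline.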
As to `O=Cc1ccc(CO)o1`, the result was inactive. In the case of `CC(=O)OCC(=O)[C@@]12N=C(C)O[C@@H]1C[C@H]1[C@@H]3CCC4=CC(=O)C=C[C@]4(C)[C@H]3[C@@H](O)C[C@@]12C`, the result was inactive. As for `CN(C)c1ccc(N=Nc2ccccc2C(=O)O)cc1`, the result was inactive. As for `c1ccc(-c2ccccn2)nc1`, the outcome was inactive. For `CC1(C)O[C@@H]2C[C@H]3[C@@H]4C[C@H](F)C5=CC(=O)C=C[C@]5(C)[C@@]4(F)[C@@H](O)C[C@]3(C)[C@]2(C(=O)CO)O1`, the outcome was inactive. As to `CCCCCCCCCCCCCCCC(=O)OCC`, the outcome was inactive. Regarding `CC(=O)NS(=O)(=O)c1ccc(N)cc1`, the outcome was inactive. For the compound `CCCNC(=O)NS(=O)(=O)c1ccc(Cl)cc1`, the result was inactive. With `CCOC(=O)N1CCC(=C2c3ccc(Cl)cc3CCc3cccnc32)CC1`, the result was inactive. On to `CC1(C)O[C@@H]2C[C@H]3[C@@H]4C[C@H](F)C5=CC(=O)CC[C@]5(C)[C@H]4[C@@H](O)C[C@]3(C)[C@]2(C(=O)CO)O1`, for which the outcome was inactive. As to `O=C(Nc1ccccc1)c1ccccc1O`, the outcome was inactive.

With `CCCCCC/C=C\CCCCCCCC(=O)O`, the outcome was inactive. With `CC1(C)[C@H]2CC[C@]1(C)C(=O)C2` the entry was “inactive”; with `O=C1c2cccc(O)c2C(=O)c2c(O)cc(CO)cc21`, “inactive”; with `O=c1[nH]nc(-c2ccc([N+](=O)[O-])o2)o1`, “inactive”.
